# NLRP3 yeast inh = NALP3 inhibition in yeast. inhibition, % at 10 µM. hit rate 0.39% among 330,000. Yeast reconstituted NLRP3/ASC/caspase-1, beta-gal luminescence, 24 h;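 active = inhibition of 50% or more; inactive = inhibition below 50%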;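 also: plate controls were induced DMSO wells for no effect and uninduced yeast grown without galactose for full effect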
# NALP1 inh = blocks the NALP1 inflammasome reconstituted in yeast | hit rate 0.61% among 280,000 | inhibition, % at 10 µM | S. cerevisiae NALP1/ASC/caspase-1 growth, X-gal OD620, 72 h; in the data active = inhibition mostly above about 24%, no sharp cut-off; inactive = mostly below about 32%
# tim23-1 inh = tim23-1 yeast growth inhibition | S. cerevisiae tim23-1 growth, BacTiter-Glo luminescence, 24 h | inhibition, % at 20 µM | hit rate 1.3% among 330,000;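 active = growth inhibition of the mutant yeast at or above 50%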;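 also: temperature-sensitive mutant grown at 25 °C; plate controls were DMSO-treated mutant yeast for no effect and medium wells lacking yeast for full effect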
# TIM10 inh = TIM10 yeast growth inhibition. AID 463195. hit rate 1.4% among 330,000. inhibition, % at 10 µM. S. cerevisiae TIM10 strain growth, BacTiter-Glo luminescence, 24 h;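 active = inhibition of 40% or more at the single tested concentration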;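 also: wild-type TIM10 isogenic control strain grown at permissive 25 °C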
# tim10-1 inh = growth inhibitors of tim10-1 mutant yeast. inhibition, % at 20 µM. hit rate 2.2% among 330,000. S. cerevisiae tim10-1 ts strain growth, BacTiter-Glo, 24 h. AID 463190;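 active = inhibition of at least 40%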;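 also: mutant grown at 25 °C; 0% = DMSO wells with yeast and 100% = wells holding no yeast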
# V-ATPase pHluor = alters yeast V-ATPase proton transport; S. cerevisiae, pHLuorin cytosolic pH fluorescence; response, % at 10 µM; hit rate 0.37% among 350,000; in the data active = response mostly above about 7.3%, no sharp cut-off; inactive = mostly below about 5.4%; also: actives read high
# tim10-1 conf = tim10-1 yeast growth inhibition, confirmed; hit rate 56% among 7,400; AID 463213; S. cerevisiae tim10-1 ts strain growth, BacTiter-Glo, 24 h; inhibition, % at 20 µM; shares compounds with tim10-1 inh;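 active = inhibition of yeast growth at or above a set limit in either of two repeat tests at 20 µM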;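 also: tim10-1 mutant grown at permissive 25 °C to find synthetic lethal compounds; 0% = DMSO yeast wells and 100% = medium wells without yeast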
# An asterisk follows results filed as active; x = no result shown. The list is not random: actives were taken first. Their share in the collection is about 4.2%.
SMILES,NLRP3 yeast inh,NALP1 inh,tim23-1 inh,TIM10 inh,tim10-1 inh,V-ATPase pHluor,tim10-1 conf
COc1cc(OC)nc(Oc2cc(/C=N/O)ccc2OC)n1,-15,16,19,11,27,-2,x
COc1ccc(COC(=O)Nc2cc3c(C(F)(F)F)nn(C)c3s2)cc1,25,-21,12,14,44*,0,26
COCc1nnc(NC(=O)CS(=O)(=O)c2ccc(C)cc2)s1,16,14,10,-8,-7,1,x
Oc1c(C(Nc2nc3ccccc3s2)c2ccco2)ccc2cccnc12 (centres undefined),-12,-8,40,15,43*,-2,7
CS(=O)(=O)Cc1ccc(C(=O)N(CCc2ccccc2)Cc2ccccc2)cc1,18,12,5,-6,3,0,x
Cc1cc(-c2ccccc2)nc(N/N=C/c2ccccc2)n1,42,13,37,37,41*,5,18
CCN1C(=O)[C@H]2[C@@H](c3ccc(OC)cc3)N[C@]3(CCCN(Cc4ccc(F)cc4)C3=O)[C@H]2C1=O,x,x,x,x,x,5,x
COC(=O)C(CO)NC(=O)C1CCCN1C(=O)CNC(=O)OCc1ccccc1 (centres undefined),-2,25,17,5,-3,-7,x
Cc1ccc(S(=O)(=O)N2CCCC2C(=O)Nc2nc3ccccc3s2)cc1 (centres undefined),2,9,50,9,24,2,x
CCCCN(C(=O)CSCc1ccc(C)cc1)c1c(N)n(CCC)c(=O)[nH]c1=O,12,11,15,2,5,2,x
O=C(Nc1cccc2cccnc12)c1ccc2c(c1)OCCO2,24,27,41,12,41*,-1,30
N/C(=N\OC(=O)c1ccc(Br)cc1)c1ccncc1,-7,7,29,37,53*,3,43*
CCc1c(C)sc(NC(=O)c2cc(C(C)C)on2)c1C#N,31,6,26,11,9,3,x
Cc1ccnc(NC(=O)C23CC4CC(CC(C4)C2)C3)c1,11,12,38,22,49*,-4,34*
Cc1ccc2cccc(OCCCOc3ccccc3F)c2n1,27,19,46,22,43*,1,30
Clc1cccc(N2CCN(CCCN3CCN(c4ccccc4)CC3)CC2)c1,x,x,x,x,x,-3,x
C[C@@]12CCC=C[C@H]1[C@H](c1ccc3ccccc3c1)N(Cc1ccccc1)C2=O,2,-5,12,13,52*,3,53*
O=C(Nc1ccc(N2CCN(C(=O)c3ccccc3)CC2)c(Cl)c1)c1ccc(Br)o1,22,13,43,33,48*,-1,39*
Clc1ccc(CNC2CCCC2)c(Cl)c1,13,-2,-1,1,-1,0,x
O=S(=O)(N/N=C1/CC(c2ccccc2)Oc2ccccc21)c1ccc(Br)cc1 (centres undefined),-13,4,29,29,41*,1,29*
CC(C)C(c1nnnn1Cc1ccco1)N1CCN(c2cccc(Cl)c2)CC1 (centres undefined),21,-1,40,22,41*,3,15
C=CCOc1ccc(/C=C2\SC(=S)N(N3CCOCC3)C2=O)cc1,27,-3,20,22,17,2,x
O=C(NNC(=S)Nc1cccc(Cl)c1)c1ccccc1OC(F)F,19,16,33,4,43*,-1,28
Cc1cccc(C)c1-n1c(C)cc(/C=N\NC(=O)CC(=O)NC2CCCCC2)c1C,-10,24,22,22,41*,1,27
COc1ccc(N2C(=O)CC(N3CCC(O)(c4cccc(C(F)(F)F)c4)CC3)C2=O)cc1 (centres undefined),11,24,40,25,43*,-4,33*
CN(C)c1ccc(/C=C/c2ccc3c4ccccc4ccc3[n+]2-c2ccccc2)cc1,x,-24,x,x,x,-2,x
Cc1cccc2c1N(CCCOc1ccc(C(C)(C)C)cc1)C(=O)C2=O,0,7,47,27,40*,-3,19
